PubChem BioAssay (Tox21)
Inconclusive results are not listed. Activity calls are given as the source filed them. Unless noted, calls follow the shape of the full dose curve.

Columns and labels:
[1] = Nuclear factor erythroid 2-related factor 2/antioxidant responsive element (Nrf2/ARE) small molecule agonists: qHTS cell viability counter screen in human keratinocytes (AID 1919968; active = well fitted cell-killing curve with a large enough effect in the repeat runs; also: nearly all actives have a fitted effect of over 55% in size)
Method in brief: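 After a 5 h attachment period, ARE-reporter keratinocytes were dosed with compounds in DMSO and then cultured 23 h at 37 C. Cell viability came from CellTiter-Fluor signal read after a further 1 h.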

[2] = Nuclear factor erythroid 2-related factor 2/antioxidant responsive element (Nrf2/ARE) small molecule agonists: luciferase reporter gene qHTS assay in human keratinocytes (AID 1919969); also: nearly all actives have a fitted effect of over 35% in size
[3] = target: Gonadotropin-releasing hormone receptor (Homo sapiens) (UniProt P30968); assay: Human gonadotropin-releasing hormone receptor (GnRHR) small molecule agonists, calcium flux assay in GnRHR-HEK293 cells (AID 1920063); also: nearly all actives have a fitted effect of over 35% in size
Gonadotropin-releasing hormone receptor (Homo sapiens), sequence (P30968 whole entry, looked up): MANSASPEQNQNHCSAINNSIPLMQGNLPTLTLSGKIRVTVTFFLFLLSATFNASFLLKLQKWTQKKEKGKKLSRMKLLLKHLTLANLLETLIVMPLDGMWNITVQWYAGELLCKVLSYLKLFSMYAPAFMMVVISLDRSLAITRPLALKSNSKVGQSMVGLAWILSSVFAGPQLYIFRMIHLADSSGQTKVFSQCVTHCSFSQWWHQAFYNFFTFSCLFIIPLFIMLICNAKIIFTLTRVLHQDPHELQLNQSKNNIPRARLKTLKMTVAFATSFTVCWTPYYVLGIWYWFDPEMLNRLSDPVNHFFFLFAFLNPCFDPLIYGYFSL
Method in brief: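 We seeded human GnRHR-expressing HEK293 cells for 18 hours, loaded them with calcium dye for an hour at 37 C, added test compounds, and recorded fluorescence intensity kinetically for three minutes.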

[4] = p53 small molecule agonists, cell-based qHTS assay with human liver microsomes (AID 1963577);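 also: p53 response element beta-lactamase reporter cells with liver microsomes plus NADPH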
Method in brief: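 In this qHTS, p53 response-element beta-lactamase cells receive test compound together with a microsome/NADPH activating system (0.5 mg/mL final each) and are incubated 16 h at 37 C before LiveBLAzer fluorescence detection.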

[5] = p53 small molecule agonists, cell-based qHTS assay with rat liver microsomes (AID 1963578)
Method in brief: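 Agonist mode in p53RE-bla reporter cells, with compounds co-incubated 16 h at 37 C alongside 0.5 mg/mL rat liver microsomes and 0.5 mg/mL NADPH (final), followed by a 2 h LiveBLAzer detection step.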

[6] = p53 small molecule agonists, cell-based qHTS assay with human liver microsomes: qHTS cell viability counter screen (AID 1963579); also: nearly all actives have a fitted effect of over 45% in size
Method in brief: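 Metabolically activated exposure: compounds, human liver microsomes and NADPH (0.5 mg/mL final apiece) were added to p53RE-bla cells seeded 5 h earlier, left 16 h at 37 C, and then assessed for viability by CellTiter-Glo luminescence.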

[7] = p53 small molecule agonists, cell-based qHTS assay with rat liver microsomes: qHTS cell viability counter screen (AID 1963580); also: nearly all actives have a fitted effect of over 45% in size
Method in brief: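 HCT-116 p53RE-bla, 4,000 cells/well, 5 h pre-incubation; cpd + rat liver microsomes 0.5 mg/mL + NADPH 0.5 mg/mL (final); 16 h, 37 C; CellTiter-Glo, 30 min RT; luminescence.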

[8] = p53 small molecule agonists, cell-based qHTS assay: qHTS cell viability counter screen (AID 1963581); also: nearly all actives have a fitted effect of over 45% in size
Method in brief: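 Following 5 h attachment, HCT-116 p53RE-bla cells took up compound for 16 h at 37 C; the reporter was read with B/G FRET substrate (2 h RT), and viability then via CellTiter-Glo ATP luminescence.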

[9] = p53 small molecule agonists, cell-based qHTS assay (AID 1963582; active = well fitted activation curve with a large enough effect in the signal ratio in the repeat runs, not every such curve was filed as active; the % refers to the signal ratio)
Method in brief: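 In this cell-based concentration-response screen, a p53 response element drives beta-lactamase; cells received DMSO-borne compounds after 5 h culture and were incubated a further 16 h before FRET substrate development.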

[10] = target: 5-hydroxytryptamine receptor 2A (Homo sapiens) (UniProt P28223); assay: 5-hydroxytryptamine receptor 2A (HTR2A) small molecule antagonists, cell-based qHTS assay (AID 1963586); also: nearly all actives have a fitted effect of over 45% in size; also: potency is read from the fitted curve at half-maximal effect
5-hydroxytryptamine receptor 2A (Homo sapiens), sequence (P28223 whole entry, looked up): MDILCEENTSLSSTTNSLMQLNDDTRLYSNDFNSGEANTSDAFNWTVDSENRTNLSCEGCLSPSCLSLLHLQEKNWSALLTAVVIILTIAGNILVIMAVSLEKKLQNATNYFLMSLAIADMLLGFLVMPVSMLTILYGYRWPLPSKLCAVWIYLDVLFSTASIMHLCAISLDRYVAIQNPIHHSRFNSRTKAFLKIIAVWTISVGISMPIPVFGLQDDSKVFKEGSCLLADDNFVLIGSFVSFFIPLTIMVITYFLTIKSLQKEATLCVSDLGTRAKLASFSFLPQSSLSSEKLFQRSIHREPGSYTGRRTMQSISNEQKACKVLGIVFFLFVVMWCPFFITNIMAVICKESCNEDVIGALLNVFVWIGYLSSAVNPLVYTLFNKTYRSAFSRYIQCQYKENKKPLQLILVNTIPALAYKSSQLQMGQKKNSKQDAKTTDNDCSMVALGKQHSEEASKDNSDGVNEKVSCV
Method in brief: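 Antagonist-mode intracellular calcium assay: DOI (4 nM) added after 5 min compound pre-incubation at room temperature to dye-loaded HTR2A-CHO cells. Fluorescence followed for 3 min, sampled every second.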

[11] = target: 5-hydroxytryptamine receptor 2A (Homo sapiens) (UniProt P28223); assay: 5-hydroxytryptamine receptor 2A (HTR2A) small molecule agonists, cell-based qHTS assay (AID 1963587); also: nearly all actives have a fitted effect of over 30% in size; also: potency is read from the fitted curve at half-maximal effect
Method in brief: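 Kinetic calcium-flux fluorescence (2 min, 1 sec intervals) after compound addition in agonist mode. HTR2A-CHO cells were cultured 18 h, then dye-loaded 1 h at 37 C.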

[12] = target: Muscarinic acetylcholine receptor M1 (Homo sapiens) (UniProt P11229); assay: Cholinergic receptor muscarinic 1 (CHRM1) small molecule antagonists, cell-based qHTS assay (AID 1963588); also: nearly all actives have a fitted effect of over 40% in size
Muscarinic acetylcholine receptor M1 (Homo sapiens), sequence (P11229 whole entry, looked up): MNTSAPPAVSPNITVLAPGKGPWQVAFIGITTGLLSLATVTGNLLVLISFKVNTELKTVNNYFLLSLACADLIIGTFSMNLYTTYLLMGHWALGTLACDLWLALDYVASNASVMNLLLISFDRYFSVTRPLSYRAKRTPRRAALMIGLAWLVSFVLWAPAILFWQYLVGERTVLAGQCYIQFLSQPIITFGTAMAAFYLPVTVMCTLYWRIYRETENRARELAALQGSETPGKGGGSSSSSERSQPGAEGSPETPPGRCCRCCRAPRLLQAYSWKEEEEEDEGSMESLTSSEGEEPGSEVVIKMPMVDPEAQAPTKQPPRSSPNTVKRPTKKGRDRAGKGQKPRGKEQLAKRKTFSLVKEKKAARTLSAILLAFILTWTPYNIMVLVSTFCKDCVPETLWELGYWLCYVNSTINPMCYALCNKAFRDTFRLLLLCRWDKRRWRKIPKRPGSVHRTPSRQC
Method in brief: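 CHRM1-CHO calcium-flux assay, antagonist mode. Cells were seeded 18 h, dye-loaded 1 h at 37 C and given compound for 5 min at RT, then acetylcholine was added at 50nM. FDSS fluorescence was read 3 min; 15 concentrations, three runs.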

[13] = target: Muscarinic acetylcholine receptor M1 (Homo sapiens) (UniProt P11229); assay: Cholinergic receptor muscarinic 1 (CHRM1) small molecule agonists, cell-based qHTS assay (AID 1963589); also: nearly all actives have a fitted effect of over 35% in size
Method in brief: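 Measures agonist-induced intracellular calcium rise. Stable human CHRM1 CHO line, 1 h dye load at 37 C, compounds from DMSO, kinetic fluorescence read.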

[14] = target: Beta-2 adrenergic receptor (Homo sapiens) (UniProt P07550); assay: Adrenergic beta2 receptor (ADRB2) small molecule antagonists, cell-based qHTS assay (AID 1963592); also: series mostly up to about 92 µM; nearly all actives have a fitted effect of over 50% in size
Beta-2 adrenergic receptor (Homo sapiens), sequence (P07550 whole entry, looked up): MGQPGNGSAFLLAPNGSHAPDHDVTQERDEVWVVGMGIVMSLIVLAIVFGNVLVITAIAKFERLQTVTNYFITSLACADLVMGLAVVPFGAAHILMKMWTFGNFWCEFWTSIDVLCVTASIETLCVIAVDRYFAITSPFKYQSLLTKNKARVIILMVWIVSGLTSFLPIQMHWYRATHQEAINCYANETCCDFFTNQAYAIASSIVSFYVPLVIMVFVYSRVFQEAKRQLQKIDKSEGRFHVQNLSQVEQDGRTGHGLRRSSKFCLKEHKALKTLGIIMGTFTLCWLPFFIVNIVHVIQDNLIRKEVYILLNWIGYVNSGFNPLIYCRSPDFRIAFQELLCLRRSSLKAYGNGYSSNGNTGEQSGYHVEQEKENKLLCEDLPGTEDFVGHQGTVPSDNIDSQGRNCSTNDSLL
Method in brief: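 Cells (CHO, stable ADRB2 overexpression) incubated 18-20hr at 37C; compounds added from DMSO; agonist mix (1nM isoproterenol, 100uM IBMX, 25uM Ro-20-1724) added; 0.5hr RT; d2-cAMP and anti-cAMP-cryptate added; 1hr RT; 665/615 nm read.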

[15] = target: D(2) dopamine receptor (Homo sapiens) (UniProt P14416); assay: Dopamine D2 receptor (DRD2) small molecule agonists, cell-based qHTS assay (AID 1963594); also: nearly all actives have a fitted effect of over 35% in size; also: potency is read from the fitted curve at half-maximal effect
D(2) dopamine receptor (Homo sapiens), sequence (P14416 whole entry, looked up): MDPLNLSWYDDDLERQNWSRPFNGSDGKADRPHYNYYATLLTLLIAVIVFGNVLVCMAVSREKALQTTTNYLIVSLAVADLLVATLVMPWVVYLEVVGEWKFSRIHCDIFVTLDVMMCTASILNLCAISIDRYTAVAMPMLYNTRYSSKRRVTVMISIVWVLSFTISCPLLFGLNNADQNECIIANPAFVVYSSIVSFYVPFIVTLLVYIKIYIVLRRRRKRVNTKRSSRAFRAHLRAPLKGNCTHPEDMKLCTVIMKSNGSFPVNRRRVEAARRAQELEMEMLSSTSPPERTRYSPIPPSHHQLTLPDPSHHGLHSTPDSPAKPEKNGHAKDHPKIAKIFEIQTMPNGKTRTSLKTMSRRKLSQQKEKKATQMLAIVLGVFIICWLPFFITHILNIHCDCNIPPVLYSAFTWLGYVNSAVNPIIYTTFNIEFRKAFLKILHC
Method in brief: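 cAMP accumulation in DRD2-HEK293 cells measured by HTRF after 1 h detection; compounds added 10 min before NKH477 (200nM […]) forskolin-analogue stimulation, 30 min at room temperature, with Ro20-1724 present at 0.1 mM final.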

[16] = target: D(2) dopamine receptor (Homo sapiens) (UniProt P14416); assay: Dopamine D2 receptor (DRD2) small molecule antagonists, cell-based qHTS assay (AID 1963595; active = well fitted inhibition curve with a large enough effect in the signal ratio in the repeat runs, with a control signal flat; the % refers to the signal ratio)
Method in brief: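 Readout: HTRF cAMP, cAMP-d2 competing with cellular cAMP for anti-cAMP cryptate, read after 1 h. Cells: DRD2-HEK293. Conditions: 0.1 mM Ro20-1724, 12 nM quinpirole, 200 nM NKH477, 30 min RT.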

[17] = cAMP Responsive Elements (CRE) small molecule agonists, cell-based qHTS assay (AID 1963590)
Method in brief: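 A CRE-responsive beta-lactamase reporter in HEK 293T cells was used. Treatment ran 3 h at 37 C; detection used LiveBLAzer B/G FRET substrate for 2 h at room temperature.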

[18] = cAMP Responsive Elements (CRE) small molecule antagonists, cell-based qHTS assay (AID 1963591; active = well fitted inhibition curve with a large enough effect in the signal ratio in the repeat runs, not every such curve was filed as active; the % refers to the signal ratio)
Method in brief: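 HEK293T cells carrying a CRE-driven beta-lactamase reporter receive compound and NKH477 (0.25 uM final) for 3 h. Fluorescence from LiveBLAzer B/G FRET substrate is read after 2 h at room temperature.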

[19] = target: Beta-2 adrenergic receptor (Homo sapiens) (UniProt P07550); assay: Adrenergic beta2 receptor (ADRB2) small molecule agonists, cell-based qHTS assay (AID 1963593);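 also: CHO cells stably overexpressing human ADRB2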
Method in brief: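 CHO cells stably over-expressing ADRB2 were plated overnight at 37C, then dosed with compounds plus a stimulation mix containing 100uM IBMX and 25uM Ro-20-1724 for 0.5hr at room temperature. cAMP was measured by HTRF competition, 1hr.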

Measured: Potency

CC(C)OC(=O)C(C)N(C(=O)c1ccccc1)c1ccc(F)c(Cl)c1 (stereo not given)
not listed: [17] | [18] | [19]
inactive: all other assays above

CCC(=O)C(=O)CC
not listed: [8] | [16]
inactive: all other assays above

CCOC(=O)CC1(C)OCC(C)O1 (stereo not given)
not listed: [8] | [12] | [19]
inactive: all other assays above

CCCCCCCCCCCC
not listed: [6] | [9] | [14] | [19]
inactive: all other assays above

CCC(C(=O)OCCN1CCOC(c2ccccc2)C1C)c1ccccc1 (stereo not given)
not listed: [9] | [10] | [11] | [12]
inactive: all other assays above

Cc1ccc2c(c1)c1c3n2CCNC3CCC1 (stereo not given)
active: [11] 9.52 µM
not listed: [6] | [8] | [10] | [19]
inactive: all other assays above

NCCS
not listed: [9] | [17] | [18] | [19]
inactive: all other assays above

CCCc1ncc(C(=O)O)s1
not listed: [9] | [14] | [19]
inactive: all other assays above

COCC(=O)Nc1c(I)c(C(=O)NCC(O)CO)c(I)c(C(=O)N(C)CC(O)CO)c1I (stereo not given)
not listed: [6] | [8]
inactive: all other assays above

C=CCN1CCc2nc(N)sc2CC1
active: [10] 4.1 µM | [11] 6.01 µM | [15] 0.119 µM
not listed: [6] | [8]
inactive: all other assays above

Cc1ccc2ccccc2n1
not listed: [9] | [13] | [17]
inactive: all other assays above
